MCF10A rereplic: DNA re-replication induction in MCF 10a cells; MCF 10A DNA re-replication, Hoechst nuclear intensity, 48 h; Potency, µM (series often up to 46.1 µM), inactives show at the highest dose activity, positive = re-replication, most hits filed as activators; 350,000 tested, 2.9% active; note: % of control where 0% means no effect; nearly all actives have a fitted effect of over 50% in size
SW480 rereplic: DNA re-replication induction in SW480 cells | Potency, µM (doses to about 46.1 µM), for inactives: at the top dose re-replication activation, hits mostly activators | SW480 DNA re-replication, Hoechst DNA content imaging, 48 h | 340,000 tested, 1.8% active; note: % of control where 0% means no effect; nearly all actives have a fitted effect of over 55% in size
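Image-based read-out: total Hoechst fluorescence of nuclei (405 nm excitation, 500-530 nm emission), with hits raising the fraction of high-intensity nuclei. SW480 colon cells incubated 48 hr with compounds at 37 C.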
HT1080NT lethal: kills 2HG-producing HT-1080-NT fibrosarcoma cells; HT-1080-NT fibrosarcoma viability, CellTiter-Glo ATP luminescence, 48 h; Potency, µM (highest dose often 46.1 µM), inactives show top-dose activity, negative = less viability, most hits filed as cytotoxic; 360,000 tested, 1.6% active; AID 686970;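 note: NT is the 2HG producing partner of a matched IDH1 knockdown line; 0% = DMSO-treated cells and -100% = media-only wells without cells; nearly all actives have a fitted effect of over 55% in size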
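Fibrosarcoma NT cells, 750 per well in 5% FBS RPMI, were exposed to compound for 48 hours. Viability: CellTiter-Glo luminescence.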
KB-3-1 cytotox: kills parental KB-3-1 adenocarcinoma cells; KB-3-1 viability, CellTiter-Glo ATP luminescence, 72 h; Potency, µM (doses to about 46.1 µM), hits mostly cytotoxic; 400,000 tested, 1.4% active; AID 1347075; note: % is set by controls: 0 for no effect and ±100 for the full control effect; nearly all actives have a fitted effect of over 60% in size
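Parental KB-3-1 viability, qHTS format: 72 h compound exposure, 37 °C; CellTiter-Glo; media-only wells and DMSO plates as controls; concentration-effect fits on corrected data.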
HT1080 IDH1KD tx: HT-1080 IDH1 knockdown cell toxicity (counter line) | HT-1080 IDH1 knockdown viability, ATP luminescence, 48 h | Potency, µM (highest dose often 46.1 µM), without a hit: top-dose activity, negative = toxicity, usual class: cytotoxic | 360,000 tested, 2% active;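 note: 0% = DMSO wells and -100% = cell-free medium wells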
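In this qHTS, HT-1080 cells depleted of IDH1 are exposed for 48 h at 37 °C to compound titrations. Toxicity is scored from CellTiter-Glo luminescence, with DMSO as full viability and medium alone as none.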
KB-V1 cytotox: kills drug-selected multidrug resistant KB-V1 cells | KB-V1 MDR cells viability, CellTiter-Glo, 72 h | Potency, µM (highest dose often 46.1 µM), most hits filed as cytotoxic | 400,000 tested, 3.4% active | AID 1347076; note: % is set by controls: 0 for no effect and ±100 for the full control effect; nearly all actives have a fitted effect of over 60% in size
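Potencies derive from concentration-effect curves fitted to normalized luminescence (CellTiter-Glo) of KB-V1 cells treated for 72 h at 37 degrees C in phenol-red-free DMEM containing 10% FBS.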
* marks the source's active call; other numbers are inactive results; i = inactive; u = inconclusive; x = no result given; [ ] = remark or other dose. The list is not random: actives were taken first. Their share in the collection is about 7.9%. Calls come from the whole dose curve; as a rule, active = well fitted curve in the direction sought with a large enough effect; inconclusive = small, poorly fitted or top-dose-only effect, or another doubt; inactive = no such curve, though single readings can be large; an effect the other way counts as inactive or inconclusive. Potency is the fitted concentration of half-maximal effect.

SMILES	MCF10A rereplic	SW480 rereplic	HT1080NT lethal	KB-3-1 cytotox	HT1080 IDH1KD tx	KB-V1 cytotox
O=C(NCCOC(=O)c1ccc(Cl)cc1)c1cccnc1	3.7µM*	4%	-5%	i	-5%	i
COc1ccc(COc2cc(-c3cccc(OC)c3)nc3ccc(NC(=O)c4ccc(C)cc4)cc23)cc1	5.8µM*	21µM*	13µM*	9.2µM*	13µM*	i
O=C(COc1ccc2oc3c(c2c1)CCCC3)Nc1cccc(Br)c1	x	x	x	i	x	i
CC(C)NC(=O)c1ccc2c3n(nc2c1)-c1ccccc1CO3	24%	-13%	u	u	u	5.8µM*
Cc1cc(C)cc(NC(=O)N2CCC(c3nc4ccccc4o3)CC2)c1	19%	1%	4%[9.24 µM]	i	8%	i
Cc1ccc2oc(=O)c3cc(C(=O)N4CCN(c5ccccc5F)CC4)sc3c2c1	x	x	x	i	x	i
CCN(CC)c1nc(C#N)cc(-c2ccc(OC)cc2)n1	15µM*	12µM*	u	7.3µM*	u	5.8µM*
CCOc1ccc(-c2nnc(Nc3ccc(S(N)(=O)=O)cc3)c3ccccc23)cc1	x	x	x	i	x	i
CCN1CCN(c2cc(C)c3cc(NC(=S)N4CCCC(C)C4)ccc3n2)CC1 (stereo not given)	5%	u	u	u	16µM*	u
CN1CCN(c2ccc(CNC(=O)C3Cc4c(-c5ccccc5Oc5ccccc5)ccnc4O3)cc2)CC1 (stereo not given)	x	x	u	i	21µM*	i
CC(C)n1nnnc1C1c2ccccc2C(=O)N1Cc1ccc(F)cc1 (stereo not given)	x	x	1%	i	6%	i
COc1ccc(-c2cc(C3CCN(c4ccc(C(C)=O)cc4[N+](=O)[O-])CC3)[nH]n2)cc1	14%	8%	u	u	u	15µM*
Nc1ccc2nc(CCCCCCCCc3nc4ccc(N)cc4[nH]3)[nH]c2c1	2.3µM*	0%	-4%	i	0%	i
CCc1nc2ccc(C(=O)N(C)CCN(C)C)cn2c1N(C)Cc1cc2ccccc2s1	x	x	16µM*	i	u	i
C[C@]12CC[C@@H]3c4ccc(O)cc4CC[C@H]3[C@@H]1C[C@H](O)C2O (stereo not given in full)	3%	-1%	x	x	x	x
Nc1ncnc(Sc2ccc(Cl)cc2)c1[N+](=O)[O-]	u	-3%	-3%	i	-14%	i
Cn1cc(C(=O)N/N=C/C(Br)=C/c2ccccc2)ccc1=O	26µM*	u	21µM*	u	u	i
Oc1cc(NCCN2CCOCC2)cc2cccnc12	u	u	x	15µM*	x	i
Cc1nn(-c2ccccc2)c2c1cc1c(=O)[nH]c(=O)nc-1n2-c1cccc(C(F)(F)F)c1	x	x	x	i	x	u
O=C1CC(N2CCSCC2)C(=O)N1c1cccc(Cl)c1 (stereo not given)	0.82µM*	u	-3%	i	-5%	u
COc1ccc(NC(=O)CSc2nnc(-c3ccccn3)n2N)cc1Cl	2%	-6%	-2%	i	-22%	16µM*
CC1=NN(c2nc3ccccc3[nH]2)C(=O)C1Cc1ccccc1 (stereo not given)	u	2.9µM*	2.1µM*	u	u	u
O=C(Cc1cccs1)N/N=C\c1ccc([N+](=O)[O-])s1	u	4%	u	i	-28%	i
CC(=O)c1ccc(Nc2nc(C(N)Cc3ccc(C(F)(F)F)cc3)cs2)cc1 (stereo not given)	x	x	u	u	u	12µM*
CCOc1ccc2cc(C#N)c(SCC(=O)N3CCC(C)CC3)nc2c1	u	0%	-3%	i	1%	2.6µM*
CC(C=NNC(=O)C(=O)NN=CC(C)=Cc1ccccc1)=Cc1ccccc1	19%	u	5%	i	7%	i
COc1ccc2[nH]c(=O)c(CN(Cc3ccco3)Cc3nnnn3Cc3ccccc3)cc2c1	2%	2%	-2%	i	-4%	7.3µM*

Screens: PubChem, National Center for Advancing Translational Sciences (NCATS)
